# How the values were obtained:
# Assay type in all cases: functional
# [1] = target: Solute carrier family 2, facilitated glucose transporter member 1 (Homo sapiens) (UniProt P11166); assay: ST_JUDE_LEISH: Cytotoxicity at 2uM final concentration against transgenic Leishmania Mexicana promastigotes LmGLUT1 that are glucose transport deficient and complemented with the human glucose transporter GLUT1. Activity is measured by DNA content using SYBR green in vitro
# [2] = target: Hexose transporter 1 (Plasmodium falciparum) (UniProt O97467); assay: ST_JUDE_LEISH: Cytotoxicity at 2uM final concentration against transgenic Leishmania Mexicana promastigotes LmPfHT that are glucose transport deficient and complemented with the Plasmodium falciparum hexose transporter. Activity is measured by DNA content using SYBR green in vitro
# [3] = target: Glucose transporter (Leishmania mexicana) (UniProt O61059); assay: ST_JUDE_LEISH: Cytotoxicity at 2uM final concentration against transgenic Leishmania Mexicana promastigotes LmGT2 that are glucose transport deficient and complemented with the L. Mexicana glucose transporter 2. Activity is measured by DNA content using SYBR green in vitro
# Solute carrier family 2, facilitated glucose transporter member 1 (Homo sapiens), sequence (P11166 whole entry): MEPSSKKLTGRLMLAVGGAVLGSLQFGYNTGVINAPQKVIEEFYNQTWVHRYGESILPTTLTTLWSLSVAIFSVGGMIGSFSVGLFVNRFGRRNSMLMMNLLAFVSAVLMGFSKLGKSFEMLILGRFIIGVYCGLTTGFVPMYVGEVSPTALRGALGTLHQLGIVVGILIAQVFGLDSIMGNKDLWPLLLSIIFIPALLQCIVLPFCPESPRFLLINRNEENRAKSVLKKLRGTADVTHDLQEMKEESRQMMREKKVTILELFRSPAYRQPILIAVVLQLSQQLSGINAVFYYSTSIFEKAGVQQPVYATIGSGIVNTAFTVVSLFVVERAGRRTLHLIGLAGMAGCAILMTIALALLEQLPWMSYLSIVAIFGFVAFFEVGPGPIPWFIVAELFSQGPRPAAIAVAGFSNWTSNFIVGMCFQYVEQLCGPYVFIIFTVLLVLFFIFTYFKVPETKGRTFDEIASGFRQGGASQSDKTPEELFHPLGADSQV
Compound,inhibition [1],inhibition [2],inhibition [3]
COC(=O)c1ccc(-c2ccc(-c3cccnc3)cc2C)cc1,91.7%,90.5%,74.1%
COc1ccc(NC(=O)c2ccc3[nH]c(-c4ccc(Cl)cc4)cc3c2)cc1OCCN(C)C,2.93%,1.88%,0.79%
CCCCNc1ccc(C(=O)NC2CCN(C[C@H](O)c3ccnc4ccc(OC)cc34)CC2)cc1,9.46%,11.8%,3.39%
CCC(C)NC(=O)CN1CN(c2ccccc2)C2(CCN(C(=O)c3ccc4ccccc4c3)CC2)C1=O (configuration not stated),0.98%,-0.53%,-0.96%
COC(=O)c1ccc2c(-c3nc4ccc(OC)cc4[nH]3)c[nH]c2c1,11.5%,10.3%,8.93%
CN(c1ccc(NC(=O)Nc2cc(C(C)(C)C)on2)cc1)c1ccnc(NCCN2CCOCC2)n1,32.3%,57.4%,5.4%
COc1ccc(C2CC(=O)C3=C(C2)NC(C)=C(C(=O)OC(C)C)C3c2cccc(O)c2)cc1OC (configuration not stated),4.15%,1.12%,1.71%
O=C(/C=C/c1ccc(F)c(Br)c1)NCCCCCN1CCC(c2c[nH]c3ccccc23)CC1,1.88%,0.52%,-1.08%
CCNc1cc(C(=O)N[C@@H](Cc2ccc(F)c(F)c2)[C@H](O)CNC2CCCCC2)cc(N2CCCCS2(=O)=O)c1,1.98%,0.24%,0.91%
O=C(N[C@H]1CCN(CCc2ccc(O[C@H]3CCNC3)c(F)c2)C1)c1ccc(Cl)c(Cl)c1,8.17%,9.6%,9.34%
CCCC(C)NC[C@@H](O)[C@H](Cc1ccccc1)NC(=O)c1cc(NCC)cc(N2CCCCS2(=O)=O)c1 (some centres not stated),0.32%,0.76%,-2.92%
CCCCCCNc1cc(C)nc2ccc(OC)cc12,11.1%,11.4%,4.54%
CN(CCc1ccccc1)c1ncc(-c2ccccc2CNCc2ccccc2O)cn1,0.08%,-1.17%,2.23%
COc1cc2cc(-c3nc4ccccc4[nH]3)c(N)nc2cc1OC,84%,91.3%,67.3%
CN1CCCN(Cc2ccc(-c3cccc(NC(=O)c4ccc(C#N)cc4)c3)cc2)CC1,1.03%,4.1%,-1.1%
Cc1c(Br)cc2nc(-c3ccc(C(=O)NC4CCN(Cc5ccccc5)CC4)cc3)[nH]c2c1C,1.63%,1.85%,0.51%
O=C1CCCC1Sc1nc2ccccc2c(=O)n1-c1ccc(Cl)c(Cl)c1 (configuration not stated),2.33%,1.97%,-1.42%
CCC(CC)OC(=O)C(C)c1cccc(C(=O)c2ccccc2)c1 (configuration not stated),2.22%,-0.21%,1.64%
Cc1nnc(NC(=O)c2cn(-c3ccccc3)nc2-c2ccccc2C)o1,1.69%,2.78%,2%
CC(C)CCN1CCC(Oc2ccc(NC(=O)c3ccco3)cc2Cl)CC1,7.85%,9.84%,5.26%
Cc1ccc(O)cc1Nc1ccnc2ccc(-c3cccc(CN(C)C)c3)cc12,0.24%,-2.77%,0.73%
NCC1CCCN1Cc1ccc(-c2ccc(-c3nc4ccccc4[nH]3)s2)cc1 (configuration not stated),-0.41%,-0.71%,-0.41%
Oc1cccc(-c2nc(-c3ccccc3)c(-c3ccc4oc5ccc(-c6[nH]c(-c7cccc(O)c7)nc6-c6ccccc6)cc5c4c3)[nH]2)c1,3.36%,2.88%,2.11%
Cc1cccc(C(=O)Nc2ccnc(N(C)CCCN(C)Cc3cccc(O)c3)c2)c1,-1.6%,1.08%,-0.23%
COc1ccc2nccc([C@@H](O)CN3CCC(NCCOc4ccccc4C(F)(F)F)CC3)c2c1,0.68%,2.17%,2.28%

Compound,inhibition [1],inhibition [2],inhibition [3]
CCn1cc(C(=O)O)c(=O)c2cc(F)c(N3CCN(S(=O)(=O)c4ccc(N)cc4)CC3)cc21,0.77%,0.41%,-4%
COc1ccc2nccc([C@@H](O)CN3CCC(NC(=O)/C(=C/c4ccccc4)c4ccc(-c5ccccc5)cc4)CC3)c2c1,1.6%,0.83%,0.6%
Cc1[nH]c(C)c(-c2cccc(-c3ccc(OC(F)(F)F)cc3)c2)c(=O)c1Br,1.89%,4.46%,-1.64%
Cc1cccc2nc(-c3cccc(-c4cccc(NC(=O)Nc5ccccc5)c4)c3)[nH]c12,3.85%,3.36%,3.26%
Oc1cccc(/C=N/Nc2ccnc3cc(Cl)ccc23)c1,4.49%,0.91%,3.14%
O=C(O)c1cccc2c(-c3ccncc3)cccc12,0.79%,1.26%,1.31%
CS(=O)(=O)CCNCc1cccc(-c2ccc3c(Nc4ccc(Oc5cccnc5)cc4)ccnc3c2)c1,-1.35%,-1.49%,-3%
CC(C)NCc1ccc(-c2ccc(NC(=O)c3cccc(C#N)c3)cc2)cc1,1.38%,1.38%,-1%
Cc1cc(=NN=Cc2ccc(Cl)cc2)c2cc(C(F)(F)F)ccc2[nH]1,1.05%,-4.87%,5.23%
O=C(/C=C/c1ccc(C(F)(F)F)cc1)N1CCc2cc3nccc(N4CCN5CCC[C@H]5C4)c3cc21,1.68%,2.34%,0.92%
CCNc1cc(C(=O)N[C@@H](Cc2ccccc2)[C@H](O)CNCCC(C)(C)C)c(F)c(N2CCCCS2(=O)=O)c1,6.09%,-0.44%,0.33%
Cc1cc(-c2ccc(NC(=O)N3CCc4cc(Br)c(N5CCN(C)CC5)cc43)cc2)ccc1C#N,11.9%,18.9%,8.55%
N=C(N)Nc1nccc(NCc2ccccc2)n1,-2.64%,-0.68%,-0.48%
COc1cc2nc(N3CCC(CNC(=O)c4ccc(-c5ccc(C(=O)N(C)C)cc5OCCN(C)C)cc4)CC3)nc(N)c2cc1OC,0.34%,0.98%,0.37%
Cc1ccc2c(=O)cc(CCc3cccc(F)c3F)n(CC(=O)N(Cc3ccc(-c4ccc(C(F)(F)F)cc4)cc3)C3CCN(C(C)C)CC3)c2n1,-2.51%,-0.71%,-1.8%
O=C(/C=C/c1ccc(Cl)c(Cl)c1)NCCCCCN1CCC(C(=O)Nc2cccc(Cl)c2)CC1,2.86%,1.97%,2.09%
O=C(/C=C/c1ccc(Cl)c(Cl)c1)NCCCCCN1CCC(c2c[nH]c3ccccc23)CC1,1.33%,4.32%,3.63%
COc1cccc(-c2ccc(C(=O)NCC3CCCN(Cc4cccc(C(F)(F)F)c4)C3)s2)c1 (configuration not stated),2.94%,-4.36%,5.79%
CCOC(=O)N(C)/N=C/[C@H](CCc1ccccc1)NC(=O)[C@H](CC(C)C)NC(=O)c1cc2cccc(OC)c2o1,5.68%,3.47%,5.24%
O=C1COc2ccccc2N1C/C=C(\CN1CCC(c2ccccc2)CC1)c1cc(Cl)cc(Cl)c1,1.77%,1.99%,1.69%
Nc1cc(-c2ccc3ccccc3c2)nc2ccccc12,31.2%,26.8%,13.7%
N#Cc1ccc(-c2ccc(C(=O)NCCCCN3CC=C(c4ccc5c(c4OCC4CC4)CCCC5)CC3)cc2)cc1,0.36%,1.41%,-0.24%
Cc1sc(CNCCCNc2cc(=O)c3ccccc3[nH]2)c(C(F)(F)F)c1C,-2.84%,-0.65%,-0.52%
C#CCOc1ccccc1CN1CCC(N2CCc3cc(NC(=O)c4cc(C)on4)ccc32)C1 (configuration not stated),2.61%,1.64%,4.74%
